The values that follow come from PubChem BioAssay (NCI).

Test in all cases: NCI-60 one-dose screen, 48 h (100 = growth as untreated, 0 = no growth, -100 = all killed)
Conditions in all cases: 10 µM unless noted

Test [1] relates to DU-145 prostate.
Test [2] concerns K-562 leukemia.
The test system of test [3] is MALME-3M melanoma.
The test system of test [4] is MDA-MB-231 breast.
The test system of test [5] is RXF 393 renal.
For test [6], the system named is SF-268 CNS.
Test [7] has as its system SF-295 CNS.
Test [8] relates to SF-539 CNS.
Test [9] concerns UACC-257 melanoma.
Test [10] concerns M14 melanoma.
The subject of test [11] is HCT-15 colon.
In test [12] the test system is HT29 colon.
Test [13] deals with SNB-75 CNS.
The subject of test [14] is SNB-19 CNS.
For test [15], the system named is U251 CNS.
For test [16], the system named is PC-3 prostate.
Test [17] has as its system SK-MEL-5 melanoma.
The test system of test [18] is UACC-62 melanoma.
In test [19] the test system is LOX IMVI melanoma.
Test [20] concerns SK-MEL-28 melanoma.

This is part of a sample that, as a whole, favours compounds with a hit. Of some 83,000 tested, about 20% had one in any assay.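 Plates (96-well) were seeded with cells, treated with compound at one concentration, and incubated for 48 hours before percent growth was determined.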 A number with no mark means an inactive call. Activity calls are given as the source filed them. Rule for the calls: active = growth percent below 10; inactive = the rest.

For `COc1nc2c(c(=O)n1C)CN(c1ccccc1)C(=O)CN2C`, the growth in test [1] was 66.3% [100 µM]; in test [2], 55.2% [100 µM]; in [3], 74.3% [100 µM]; in test [4], 47.5% [100 µM]; in test [5], 60.4% [100 µM]; in test [6], 63.4% [100 µM]. Moreover, the growth in [7] was 50.7% [100 µM]; in test [8], 60.8% [100 µM]; in [9], 73.6% [100 µM]; in [10], 68% [100 µM]; in [11], 52.7% [100 µM]; in test [12], 62.3% [100 µM]. Moreover, the growth is 45% [100 µM] in test [13]; 57.4% [100 µM] in test [14]; 62.6% [100 µM] in test [15]; 37.7% [100 µM] in [16]; 48.4% [100 µM] in test [17]; 43.9% [100 µM] in test [18]. Besides, the growth is 70.3% [100 µM] in [19] and 90.4% [100 µM] in [20].
As for `Cc1cc(NCCCCNc2ccnc3cc(Cl)ccc23)nc(Nc2ccc(C(=O)N3CCCCC3)cc2)n1`, the growth was 21.8% in test [1]; -46.2% (active) in test [2]; -76.3% (active) in [3]; -41.1% (active) in test [4]; -74.4% (active) in [5]; -38.3% (active) in test [6]. Besides, the growth is -60.3% (active) in [7]; -79.6% (active) in test [8]; -67.5% (active) in test [9]; -85% (active) in test [10]; -31.6% (active) in test [11]; -25.4% (active) in test [12]. Also, the growth in [13] was -73.4% (active); in [14], 25.1%; in test [15], -36.3% (active); in test [16] it was 12.2%; in test [17], -96.5% (active); in test [18], -57.8% (active). Also, the growth is -78.3% (active) in test [19] and -76.5% (active) in [20].
As for `CNC(=O)CCN1CCN(CC/C=C2\c3ccccc3Sc3ccc(Cl)cc32)CC1`, the growth in test [1] was 90.5%; in test [2], 32.4%; in test [3], 98%; in [4], 102%; in test [5], 21.6%; in test [6], 77.5%. The growth in [7] was 98.5%; in test [8], 97.3%; in test [9] it was -30.9% (active); in test [10] it was 81.3%; in [11], 63.2%; in [12], 58.2%. Besides, the growth in [13] is 74.3%; in test [14], 98.6%; in test [15], 77.8%; in test [16], 8.82% (active); in test [17] it was 79.6%; in test [18], 60.4%. For the same molecule, the growth in test [19] was 72%; in [20], -51.5% (active).
As for `NNC(=O)c1nc(N)n(-c2ccc(S(N)(=O)=O)cc2)n1`, the growth in test [1] was 92.8%; in test [2], 96.5%; in test [3], 97.8%; in test [4], 88.6%; in test [5], 110%; in test [6] it was 93.3%. The growth in [7] was 109%; in test [8], 89.2%; in test [9] it was 97.2%; in [10], 94.4%; in [11], 107%; in [12], 99.9%. In addition, the growth was 92.5% in [13]; 96.4% in test [14]; 88.8% in test [15]; 89.7% in test [16]; 96.9% in test [17]; 99.2% in test [18]. For the same molecule, the growth in [19] was 93.3%; in test [20], 108%.
With `Clc1cccc(Cl)c1C(Nc1nc2ccccc2s1)Nc1nc2ccccc2s1`, the growth in [1] was 131%; in test [2] it was 79.6%; in test [3], 123%; in [4], 104%; in [5], 104%; in test [6], 105%. The growth in test [7] is 143%; in test [8], 93.6%; in test [9] it was 102%; in test [10], 122%; in test [11] it was 83.6%; in test [12], 108%. Also, the growth was 80.8% in test [13]; 99.1% in [14]; 94.7% in test [15]; 74.2% in [16]; 88.4% in [17]; 95.7% in test [18]. In addition, the growth is 86.1% in [19] and 109% in [20].
As to `CC(=O)n1c(-c2ccc(Cl)cc2)nc2c(c1=O)C(c1ccc(Cl)cc1)c1sc3c(Cl)cccc3c1O2` (stereo not given), the growth in test [1] is 2.09% (active); in [2], -0.184% (active); in [3] it was 51.8%; in [4] it was -28.8% (active); in test [5], -25.4% (active); in test [6], -0.0873% (active). In addition, the growth is -20% (active) in [7]; -63.2% (active) in [8]; 21.3% in test [9]; -39.3% (active) in test [10]; -37.4% (active) in test [11]; -52.4% (active) in test [12]. The growth was -22% (active) in test [13]; 14.2% in test [14]; -37.7% (active) in test [15]; 4.54% (active) in [16]; -17.7% (active) in [17]; 3.42% (active) in test [18]. For the same molecule, the growth in [19] is -33.8% (active); in test [20], 18%.
As for `O=C1Nc2ccccc2/C1=C/c1cn(C(=O)c2ccc(Cl)cc2)c2ccccc12`, the growth in [1] was 118%; in [2], 85.7%; in test [3], 118%; in test [4], 77.7%; in test [5], 130%; in test [6], 99.9%. Also, the growth in test [7] was 114%; in [8], 99.4%; in [9] it was 99.7%; in test [10], 102%; in test [11] it was 92.1%; in test [12], 110%. Besides, the growth is 87.7% in [13]; 99.1% in test [14]; 99.4% in [15]; 95.7% in test [16]; 97.7% in [17]; 89.3% in test [18]. In addition, the growth in test [19] was 100%; in test [20] it was 93%.
For `COc1cccc(-c2nn(-c3ccccc3)cc2-c2ccnc(NCCCNC(=O)c3cccc(C(F)(F)F)c3)c2)c1`, the growth in test [1] was 52.3%; in [2], 18%; in [3] it was 9.81% (active); in test [4], 23.6%; in test [5] it was 36%; in [6], 57.4%. The growth in test [7] was 27.3%; in test [8] it was 30.6%; in [9] it was 12.1%; in [10] it was 28.2%; in test [11], 21%; in test [12], 8.77% (active). Further, the growth in [13] is 58.6%; in [14], 45.3%; in test [15] it was 24.7%; in test [16], 13.3%; in test [17] it was -64.4% (active); in [18], 23.9%. For the same molecule, the growth is 28% in [19] and 50.3% in test [20].
